CCT chaperon mod = High-Throughput Screening for Modulators of Cytosolic Chaperonin Activity. actives 0.3% (n = 360,000). activity change, % (test concentration not listed), hits read low. purified chaperonin ATPase assay, HTRF ADP detection, 30 min. AID 651819, 2012; in the data active = activity change below about -30%; note: % is set by controls: 0 for no effect and ±100 for the full control effect
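TRiC (40 or 20 nM final, by batch activity) in 30 mM Tris pH 7.4, 100 mM KCl, 5 mM MgCl2, 1 mM DTT was treated with compound at 76 uM single dose, then 10 uM ATP, 30 min at 37 °C. ADP was read by HTRF Transcreener.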
ASM inhibitor = Inhibitors of Secretory Acid Sphingomyelinase (S-ASM): qHTS. placental ASM, HMU-PC fluorogenic substrate, 60 min. Potency, µM (highest dose often 57.5 µM), without a hit: at the highest dose activity change, negative = inhibition, actives largely listed as inhibitors. actives 0.006% (n = 340,000). AID 504937, 2011; note: potency is the fitted concentration of half-maximal effect
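Steps: dispense placental human ASM, pin compound, wait 10 min at room temperature, add HMU-PC0 substrate at 9 uM final, incubate 60 min at 37 °C, add stop solution raising pH to 10, read fluorescence.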
Tb PFK inh-1 = qHTS Assay to Find Inhibitors of T. brucei phosphofructokinase; AID 485367, 2010; actives 0.17% (n = 330,000); Potency, µM (highest dose often 57.5 µM), without a hit: at the highest dose activity, negative = inhibition, usual class: inhibitors; ATP-dependent 6-phosphofructokinase (Trypanosoma brucei brucei), O15648; T. brucei PFK, ADP-Glo luminescence;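 note: potency is the fitted concentration of half-maximal effect; 0% = uninhibited 1x PFK enzyme wells and -100% = no-enzyme wells; nearly all actives have a fitted effect of over 60% in size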
Target sequence (O15648 whole entry, looked up): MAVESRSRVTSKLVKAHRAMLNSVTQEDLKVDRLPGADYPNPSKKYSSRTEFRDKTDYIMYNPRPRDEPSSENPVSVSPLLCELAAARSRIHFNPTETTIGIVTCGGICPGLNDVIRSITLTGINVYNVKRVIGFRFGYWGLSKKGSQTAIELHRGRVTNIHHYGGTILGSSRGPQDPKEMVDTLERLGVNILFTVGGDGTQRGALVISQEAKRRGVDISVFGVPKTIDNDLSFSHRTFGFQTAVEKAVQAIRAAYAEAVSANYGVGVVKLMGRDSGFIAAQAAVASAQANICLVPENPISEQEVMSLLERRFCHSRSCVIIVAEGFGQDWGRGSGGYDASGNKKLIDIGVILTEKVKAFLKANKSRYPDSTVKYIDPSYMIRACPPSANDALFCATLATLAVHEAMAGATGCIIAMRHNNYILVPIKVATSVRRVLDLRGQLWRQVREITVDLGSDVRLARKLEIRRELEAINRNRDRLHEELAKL
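In TEA buffer at pH 8.0 with 5 mM MgCl2, enzyme (1.25 nM) converted F6P (0.5 mM) and ATP (0.1 mM) for 45 min at room temperature. ADP product was read by luciferase luminescence.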
BCR signal inh = qHTS Assay to Find Inhibitors of Chronic Active B-Cell Receptor Signaling; ABC-DLBCL IkBa-CBG/CBR reporter, luminescence ratio, 4 h; Potency, µM (doses to about 46.1 µM), for the others: top-dose activity change, negative = inhibition, actives largely listed as inhibitors; actives 0.05% (n = 340,000); AID 493014, 2011; active = well fitted inhibition curve with a large enough effect in the signal ratio, with a control signal flat, not every such curve was filed as active; inconclusive = small, poorly fitted or top-dose-only effect, or effect the other way, or a change in a side signal; the % refers to the signal ratio;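 note: potency is the fitted concentration of half-maximal effect; plate controls were basal doxycycline-induced cells for no effect and cells given 10 µM MG132 for full effect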
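Compounds up to 46 uM were incubated four hours with TMD8 cells whose green CBG68 luciferase is fused to IkappaBalpha; red CBR luminescence normalised the signal, and concentration-effect curves were fitted to fusion, red and ratio data.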
TCR activator = Activators of T cell receptors: qHTS campaign. Potency, µM (highest dose often 9.22 µM), without a hit: at the highest dose activation of IL-2 secretion, hits mostly activators. primary human leukocytes, anti-CD3, IL-2 HTRF, 48 h. 330,000 tested, under 10 active; note: % of control where 0% means no effect
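Primary human leukocytes incubated 48 hr with anti-CD3 beads plus compound, without co-stimulation. Secreted IL-2 measured by HTRF (europium cryptate/d2 anti-IL-2 pair, 320 nm excitation, 665 nm emission).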
TbPFK ATP = Tb PFK orthogonal confirmatory assay using ATP depletion (Kinase-Glo Plus) as an alternative measure of Tb PFK activity: Hit Validation | shares compounds with Tb PFK inh-1 | Tb PFK enzyme, ATP depletion, Kinase-Glo Plus luminescence | Potency, µM (series often up to 57.5 µM), inactives show at the top dose inhibition | actives 47% (n = 1,100) | AID 504636, 2011; calls by dose curve; note: potency is the fitted concentration of half-maximal effect; nearly all actives have a fitted effect of over 60% in size
Tb PFK inh-2 = Inhibitors of T. brucei phosphofructokinase: Hit Validation; AID 504637, 2011; actives 41% (n = 1,100); Potency, µM (doses to about 57.5 µM), without a hit: at the highest dose activity change, negative = inhibition, most hits filed as inhibitors; purified T. brucei PFK, ADP-Glo luminescence, 45 min; shares compounds with Tb PFK inh-1;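 note: potency is the fitted concentration of half-maximal effect; plate controls were full PFK enzyme control for no effect and no enzyme control for full effect; nearly all actives have a fitted effect of over 60% in size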
* = called active by the depositor; ? = inconclusive; / = no result given; [ ] = dose if it differs, or a comment. Hits are enriched below; roughly 0.49% of the tested compounds scored in any of these assays. Unless noted, calls come from the whole dose curve; as a rule, active = well fitted curve in the direction sought with a large enough effect; inconclusive = small, poorly fitted or top-dose-only effect, or another doubt; inactive = no such curve, though single readings can be large; an effect the other way counts as inactive or inconclusive.

SMILES	CCT chaperon mod	ASM inhibitor	Tb PFK inh-1	BCR signal inh	TCR activator	TbPFK ATP	Tb PFK inh-2
O=C1CCc2cc(S(=O)(=O)NCCC(=O)N3CCN(c4cccc(Cl)c4)CC3)ccc2N1	0	0%	27µM*	6%	-2%[46.1 µM]	17µM*	?
Cc1cccnc1NC(=S)Nc1ccc(Cl)c(Cl)c1	1	1%	13µM*	?	-38%	?	?
O=C1NCN(c2ccccc2)C12CCN(C(c1nnnn1-c1ccc3c(c1)OCCO3)C1CC1)CC2 (stereo not drawn)	-2	/	/	/	/	/	/
O=C(O)CCN1C(=O)c2ccc(NC(=O)CSc3ccc(Cl)cc3)cc2C1=O	0	2%	?	2%	-1%	?	?
Clc1ccc(CN2C3=NCCCN3c3ccccc32)cc1	-1	3%	15µM*	?	-1%	24µM*	30µM*
Cc1ccc(C(=O)Nc2cccc3[nH]c(C(F)(F)F)nc23)cc1	1	-2%	?	?	-6%	?	?
O=C(NCc1ccc(F)cc1)C(=O)NCC1CCCN1S(=O)(=O)c1ccccc1 (stereo not drawn)	-1	4%	?	?	-1%	24µM*	?
Cc1nnc(NC(=O)c2cccn(Cc3cccc([N+](=O)[O-])c3)c2=O)s1	/	/	/	-16%	/	/	/
Oc1ccc(N=Nc2ccccc2-c2nn[nH]n2)c(O)c1	0	14%	?	7%	-4%	-29%	?
NS(=O)(=O)c1ccc(NC(=S)Nc2cc(Cl)c(Cl)cc2Cl)cc1	-2	-2%	?	-1%	-1%[46.1 µM]	27µM*	?
Cc1ccc(-n2c(O)c(/C=C3/C(c4ccccc4)=Nc4ccccc43)c(=O)[nH]c2=O)cc1	0	-18%	-8%	?	4%[46.1 µM]	/	/
CCOC(=O)[C@]12Cc3cc4ccccc4cc3[C@H]1N(Cc1ccccc1)C(=O)c1cc(OC)ccc12	0	/	/	/	/	/	/
O=C(CSc1ccncc1)Nc1ccc(S(=O)(=O)Nc2nccs2)cc1	-1	2%	19µM*	1%	8%	13µM*	27µM*
O=[N+]([O-])c1ccc(N2CCOCC2)c2c1no[n+]2[O-]	-3	/	/	/	/	/	/
CCOP(=O)(Cc1ccc(C(C)(C)CC(C)=O)o1)OCC	0	-12%	0%	?	-1%	/	/
COc1ccc(OC)c(CN2CCN(C(=O)Cc3ccccc3)CC2)c1	-3	3%	-8%	2%	5%	/	/
CC(=O)n1cc(C(C[N+](=O)[O-])SCCN)c2ccccc21 (stereo not drawn)	-2	-5%	?	?	1%	-20%	?
CCOC(=O)[C@]12Cc3cc(Cl)ccc3[C@H]1N(C1CCCCC1)C(=O)c1ccccc12	0	/	/	/	/	/	/
CCOC(=O)c1c(-c2ccc(OC)cc2)csc1/N=C/C1C(=O)CCCC1=O	1	-9%	?	9%	4%	1%	-1%
O=C(O)c1ccc(-n2cccc2/C=C2/SC(=O)N(CC(=O)N3CCCC3)C2=O)cc1	0	-1%	?	-5%	0%	4.8µM*	5.4µM*
O=C1CN=C(c2ccccc2)c2cc([N+](=O)[O-])ccc2N1	-3	6%	-6%	-1%	3%	/	/
O=c1[nH]sc2cc(F)ccc12	0	0%	?	?	5%	19µM*	27µM*
N#C/C(C(=O)Nc1ccc(Cl)cc1)=C(/S)Nc1ccccc1	0	-18%	9.5µM*	?	5%	15µM*	?
